Test results from PMC5540273 (PLoS ONE, 2017).

Legend:
Details in all cases: concentration: 1 μM, replicates: in singlicate; n = 1
LOK = test system: T1, LOK
T1 construct: gene STK10

LRRK2 = test system: LRRK2
LTK = test system: LTK
LYN = test system: LYN
LZK = test system: T2, LZK
T2 construct: gene MAP3K13

MAK = test system: MAK
MAP3K15 = test system: MAP3K15
MAP3K1 = test system: MAP3K1
MAP3K2 = test system: MAP3K2
MAP3K3 = test system: MAP3K3
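Also: KINOMEscan kinase panel screen.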

SMILES	%Inh (LOK) [%]	%Inh (LRRK2) [%]	%Inh (LTK) [%]	%Inh (LYN) [%]	%Inh (LZK) [%]	%Inh (MAK) [%]	%Inh (MAP3K15) [%]	%Inh (MAP3K1) [%]	%Inh (MAP3K2) [%]	%Inh (MAP3K3) [%]
CC(C)(C)c1ccc(C(=O)Nc2cn3cc(-c4ccccc4)ccc3n2)cc1	0	0	0	0	0	11	22	0	0	2
COc1cc2nccc(Nc3cccc(Oc4ccccc4)c3)c2cc1OC.Cl [GW284543]	0	48	0	0	0	12	0	0	0	0
CCCNC(=O)Nc1ccc(Oc2ncnc3ccn(C)c23)cc1	47	0	4	30	22	0	0	31	15	0
Cc1nnc(-c2ccc3ncn(-c4ccc(S(C)=O)cc4)c3c2)o1 (stereo not drawn)	4	0	0	8	0	0	0	16	0	0
COC(=O)c1c(-c2ccccc2)c2cc(C)ccc2c(=O)n1Cc1ccccc1	0	0	0	7	0	0	0	0	0	0
Cc1c(Cn2c(C)nn3c(=O)cc(N4CCO[C@H](C)C4)nc23)cccc1C(F)(F)F [GSK2373690]	0	31	0	0	0	0	26	7	2	0
Cc1ccc(-c2ccc3c(ccc4sc5c(c43)NC[C@@H](C)N=C5N(C)C)n2)cn1	0	0	0	0	0	17	0	0	0	0
COc1ccc(-n2cnc3c(N)ncnc32)cc1 [SKF-97236]	0	17	20	0	0	0	13	9	8	8
O=C1NC(=O)C(c2ccccc2)=C1Nc1cccc(O)c1 [SB-390534]	23	0	1	0	0	26	17	0	4	49
Nc1nccc2scc(-c3ccc4c(c3)CCN4C(=O)Cc3ccccc3)c12 [GSK2576924]	21	0	69	0	1	23	9	0	12	0
COc1cc(Nc2ccnc3ccc(C(F)(F)F)cc23)cc(OC)c1OC [GW577382]	18	27	0	25	30	12	3	4	0	0
Nc1n[nH]c2nnc(-c3ccccc3)c(-c3ccccc3)c12 [GW554060]	0	41	0	100	3	26	0	25	3	0
Nc1ncnc2c1ncn2-c1cccc(F)c1 [SKF-97560]	0	31	0	0	13	0	0	16	3	5
OCCCNc1nccc(-c2c(-c3cccc(C(F)(F)F)c3)nn3cc(C(F)(F)F)ccc23)n1 [GW630813]	0	0	4	0	43	16	0	0	0	0
CCC(=O)c1c(-c2ccccc2)c2cc(Cl)ccc2c(=O)n1Cc1cc(S(C)(=O)=O)n(CC(N)=O)n1	0	8	0	7	0	15	0	0	0	0
COc1cc2ncn(-c3cc(OCc4ccncc4)c(C(N)=O)s3)c2cc1OC [GSK336313]	0	0	2	0	0	23	11	25	0	0
O=C(NCCNc1ccnc(Nc2ccc(F)cc2)n1)Nc1ccc2c(c1)OCO2 [GSK1379882]	0	0	0	0	0	30	0	1	0	0
COc1cc(OC)cc(-c2cc3cnc(N)nc3nc2NC(=O)NC(C)(C)C)c1	13	0	0	0	0	0	0	0	0	13
